# Key:
# Assay in all cases: PBM binding z-score (relative to random genomic background probes); higher = stronger binding; sequences stand for … in GC…GCGATTGACAGCGTAGAATGAAGG
# [1] = tested on: FXR:RXRa (NR concentration 270 nM, RXRa partner concentration 90 nM)
# Procedure, shortened: (§1)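 Antibodies against each partner of ligand-free nuclear receptor dimers (one per run) detected binding on custom Agilent 4×180K protein-binding microarrays after 1 h incubation. The double-stranded probes had 34-nt variable regions carrying direct-repeat seeds, single-nucleotide variants, half-site ablations and random human genomic background sequences. Binding z-scores, from regression-normalized fluorescence, use the random background probes as reference.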
# [2] = tested on: LXRa:RXRa (NR concentration 270 nM, RXRa partner concentration 90 nM)
# Procedure, shortened: as §1
# [3] = tested on: LXRa homodimer (NR concentration 270 nM)
# Procedure, shortened: as §1
# [4] = tested on: LXRb:RXRa (NR concentration 270 nM, RXRa partner concentration 90 nM)
# Procedure, shortened: as §1
# [5] = tested on: LXRb homodimer (NR concentration 270 nM)
# Procedure, shortened: as §1
# [6] = tested on: PPARa:RXRa (NR concentration 270 nM, RXRa partner concentration 90 nM)
# Procedure, shortened: as §1
# [7] = tested on: PPARg:RXRa (NR concentration 180 nM, RXRa partner concentration 90 nM)
# Procedure, shortened: as §1
# [8] = tested on: PPARg:RXRa 270nM:90nM, anti-RXR (NR concentration 270 nM, RXRa partner concentration 90 nM)
# Procedure, shortened: as §1
# [9] = tested on: PPARg:RXRa 30nM:10nM, anti-RXR (NR concentration 30 nM, RXRa partner concentration 10 nM)
# Procedure, shortened: as §1
# [10] = tested on: PPARg:RXRa 90nM:30nM, anti-RXR (NR concentration 90 nM, RXRa partner concentration 30 nM)
# Procedure, shortened: as §1
# [11] = tested on: PPARg:RXRa DBDmut IVT, anti-RXR (DBD mutation: RXRa K156A/R161A, NR concentration 270 nM, RXRa partner concentration 90 nM)
# Procedure, shortened: as §1
# [12] = tested on: PPARg:RXRa IVT, anti-PPARg (NR concentration 270 nM, RXRa partner concentration 90 nM)
# Procedure, shortened: as §1
# [13] = tested on: PPARg DBDmut:RXRa IVT, anti-PPARg (DBD mutation: PPARg1 K132A/R137A, NR concentration 270 nM, RXRa partner concentration 90 nM)
# Procedure, shortened: as §1
# [14] = tested on: PPARg DBDmut IVT, anti-PPARg (DBD mutation: PPARg1 K132A/R137A, NR concentration 270 nM)
# Procedure, shortened: as §1
# [15] = tested on: PPARg homodimer (NR concentration 180 nM)
# Procedure, shortened: as §1
# [16] = tested on: PXR:RXRa (NR concentration 270 nM, RXRa partner concentration 90 nM)
# Procedure, shortened: as §1
# [17] = tested on: PXR homodimer (NR concentration 270 nM)
# Procedure, shortened: as §1
# [18] = tested on: RARa:RXR (NR concentration 270 nM, RXRa partner concentration 90 nM)
# Procedure, shortened: as §1
# [19] = tested on: RARa homodimer (NR concentration 270 nM)
# Procedure, shortened: as §1
# [20] = tested on: RARb:RXRa (NR concentration 270 nM, RXRa partner concentration 90 nM)
# Procedure, shortened: as §1
Sequence,PBM binding z-score [1],PBM binding z-score [2],PBM binding z-score [3],PBM binding z-score [4],PBM binding z-score [5],PBM binding z-score [6],PBM binding z-score [7],PBM binding z-score [8],PBM binding z-score [9],PBM binding z-score [10],PBM binding z-score [11],PBM binding z-score [12],PBM binding z-score [13],PBM binding z-score [14],PBM binding z-score [15],PBM binding z-score [16],PBM binding z-score [17],PBM binding z-score [18],PBM binding z-score [19],PBM binding z-score [20]
CATACAGGGTCAGCTAGGCCGGAGTAGGGACGGC,4.6,2.61,-0.304,1.86,0.54,3.9,2.9,2.96,0.304,1.69,0.767,2.06,0.399,0.204,1.63,1.76,-0.278,2.9,0.038,3.87
AGAACGCGGGCAATGAGTTGATAGCACGGGTGGC,-0.43,-0.534,-0.756,-1.26,-1.21,-0.548,0.71,-0.504,-0.182,-0.404,0.179,-0.0527,0.2,-0.67,-0.548,-0.0595,0.229,-0.166,-0.629,0.349
AGTCAAGGTTCAGGACGAGGTAACGTAAAGCACG,2.68,1.82,0.192,1.05,-0.0826,2.34,1.97,2.16,0.624,1.34,-0.591,0.701,-0.373,0.579,0.61,1.35,0.133,1.95,0.0883,2.38
ATATGTAGGTTACATCCGGGTCATTCACGCTATG,2.44,4.66,1.9,3.31,1.26,4.8,6.27,5.48,2.76,4.79,7.63,7.57,6.55,5.07,5.81,4.01,1.48,4.11,1.52,2.41
TTACCAAGGTGAGCTGAGGTCGTTGATCCAACTC,2.68,1.31,-0.429,0.771,-0.932,1.75,0.0695,0.731,-0.00962,0.482,1.28,2.17,-0.497,-0.723,-0.21,4.78,0.329,1.72,-1.01,1.93
AGAATGAGGTTATACTTAGATCAGGGAAGAAAGT,1.79,1.76,0.275,1.58,0.388,2.68,1.83,1.44,0.605,1.17,2.72,2.03,1.21,1,1.21,1.02,0.666,1.38,1.18,1.3
TTACCAAGGTAAGCTGAGGTCGTTGATCCAACTC,0.46,2.12,-0.287,0.881,-0.769,1.3,-0.244,0.0724,-0.421,-0.31,-0.0286,0.407,-0.293,-0.159,-0.361,3.52,0.144,1.9,-1.52,0.571
TTACCAAGGTGAGCTGAGGTAGTTGATCCAACTC,-0.711,-0.48,-0.742,-0.743,-1.03,0.16,-0.149,-0.0423,-0.136,-0.391,0.816,1.21,0.143,-0.469,-1.15,0.018,-0.878,1.14,-0.894,0.883
TCGCCTAGGTCAGATCGGGCCAGTATACGCTATA,1.75,1.2,-0.481,0.65,-0.762,1.71,0.474,1.19,1.68,1.28,1.92,1.11,-0.622,-0.724,-0.2,1.23,-0.531,1.05,-0.742,3.12
